# The list is not random: actives were taken first. Their share in the collection is about 4.8%.
# DAX1 inh-1: inhibits human nuclear receptor DAX1; HEK293 Gal4-DAX1 luciferase reporter, luminescence; inhibition, % at 6.75 µM; 340,000 tested, 0.99% active; AID 504766;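 active = inhibition above the mean over all tested compounds plus 3 SD, cut at about 4.2% in these data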;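 note: 0% = DAX1-transfected cells with DMSO and 100% = empty-vector control cells with DMSO; inhibition shows as a rise in luminescence from relieved DAX1 repression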
# Target sequence (P51843 207-470 limits assumed): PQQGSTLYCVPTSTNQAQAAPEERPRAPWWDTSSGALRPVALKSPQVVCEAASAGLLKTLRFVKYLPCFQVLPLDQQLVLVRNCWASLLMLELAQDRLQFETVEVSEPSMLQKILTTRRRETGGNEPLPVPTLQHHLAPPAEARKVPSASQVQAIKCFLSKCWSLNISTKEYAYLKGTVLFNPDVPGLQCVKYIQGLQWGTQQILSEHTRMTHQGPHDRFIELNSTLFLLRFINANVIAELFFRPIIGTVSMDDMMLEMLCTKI
# ssDAF12 agonist: activators of S. stercoralis DAF-12 nuclear receptor; HEK293 ssDAF-12/GRIP1 lit1-tk-luc reporter, luminescence; % of 3 µM dafachronic acid response; activation, % at 6.8 µM; 370,000 tested, 1% active; AID 652126;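 active = activation above the mean over all tested compounds plus 3 SD, cut at about 0.9% in these data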;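 note: 0% = DMSO-only wells and 100% = 3 µM delta7-dafachronic acid wells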
# hcDAF12 agonist: activates DAF-12 receptor from parasite H. contortus; HEK293 hcDAF-12 lit1-tk-luc reporter, luminescence; 0% DMSO, 100% Δ7-dafachronic acid; 370,000 tested, 1.4% active; activation, % at 6.8 µM;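 active = activation above the mean of all tested compounds plus 3 SD, cut at about 5.5% in these data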;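 note: 100% = response to 3 µM Δ7-dafachronic acid high control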
# hgDAF12 agonist: agonists of H. glycines DAF-12 nuclear receptor. HEK293 GAL4-hgDAF12 UAS-luciferase reporter, agonist luminescence; normalized to butyrate control. activation, % at 6.8 µM. 370,000 tested, 1.8% active. AID 687014;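 active = activation above a cutoff set at the mean of all screened compounds plus 3 SD, cut at about 10% in these data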;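 note: 0% = DMSO wells and 100% = sodium butyrate wells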
# SMARCA2 act: SMARCA2 function activation, primary screen; MG213 cells, MMTV-luciferase reporter, dexamethasone, overnight; activation, % at 9.1 µM; 370,000 tested, 1% active; in the data active = activation above about 7.8%;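 note: 0% = vehicle wells and 100% = reference activator wells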
# DAX1 inh-2: DAX1 (NR0B1) inhibition, primary screen. HEK293T StAR-luciferase reporter, SF-1/DAX-1 repression relief. inhibition, % at 6.8 µM. 370,000 tested, 1.1% active. AID 652010;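 active = inhibition above the mean over all tested compounds plus 3 SD, cut at about 3.6% in these data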;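 note: 0% = DAX-1 cells with DMSO and 100% = cells lacking DAX-1 with DMSO; higher inhibition means more luminescence from relief of DAX-1 repression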
# LXR ag: counter-screen for hcDAF-12 agonists: agonists of human LXR-beta; HEK293 Gal4-LXR tk-luc reporter, luminescence, 24 h; normalized: DMSO 0%, positive control 100%; activation, % at 6.8 µM; shares compounds with hcDAF12 agonist; 3,400 tested, under 10 active;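 active = mean percent activation of the reporter above a cutoff set as the average over tested compounds plus their standard deviation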
# Target sequence (P55055 whole entry, looked up, the tested form may be a part): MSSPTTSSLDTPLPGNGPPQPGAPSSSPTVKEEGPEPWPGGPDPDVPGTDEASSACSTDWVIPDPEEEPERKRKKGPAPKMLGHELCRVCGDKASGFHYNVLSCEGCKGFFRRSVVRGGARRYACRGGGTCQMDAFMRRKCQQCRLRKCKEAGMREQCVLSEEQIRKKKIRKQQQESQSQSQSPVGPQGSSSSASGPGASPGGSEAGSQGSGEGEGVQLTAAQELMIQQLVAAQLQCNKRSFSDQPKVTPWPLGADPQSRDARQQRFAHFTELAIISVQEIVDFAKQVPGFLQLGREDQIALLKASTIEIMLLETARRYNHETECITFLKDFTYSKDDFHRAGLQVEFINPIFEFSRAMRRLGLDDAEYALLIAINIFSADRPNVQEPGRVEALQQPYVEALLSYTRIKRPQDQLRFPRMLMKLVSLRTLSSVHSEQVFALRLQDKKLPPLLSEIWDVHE
# hcDAF12 conf: confirmation of H. contortus DAF-12 agonists. shares compounds with hcDAF12 agonist. HEK293 hcDAF-12 lit1-tk-luc reporter, luminescence; % of Δ7-dafachronic acid response. activation, % at 6.8 µM. 3,400 tested, 61% active;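 active = mean activation across triplicate tests above the threshold derived from the earlier primary screen, cut at about 5.5% in these data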;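 note: 0% = DMSO only wells and 100% = 3 µM Δ7-dafachronic acid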
# hgDAF12 ag: hgDAF-12 agonism, confirmation assay. HEK293 GAL4-hgDAF12 luciferase reporter, agonist mode; percent of butyrate response. shares compounds with hgDAF12 agonist. activation, % at 6.8 µM. 3,300 tested, 80% active. AID 743050;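 active = mean activation over triplicate wells above the hit cutoff derived from the earlier primary screen, cut at about 11% in these data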;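 note: 0% = DMSO low control and 100% = 2 mM sodium butyrate high control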
# LXRb DAF12 ctr: LXR-beta agonism as DAF-12 counter-screen | shares compounds with hgDAF12 agonist | HEK293 Gal4-LXR luciferase reporter, 24 h | activation, % at 6.8 µM | 3,300 tested, under 10 active | AID 743051;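 active = mean activation of the triplicate above a set limit carried over from the primary screen, none filed active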
# * marks the source's active call; other numbers are inactive results; . = no result given.
SMILES,DAX1 inh-1,ssDAF12 agonist,hcDAF12 agonist,hgDAF12 agonist,SMARCA2 act,DAX1 inh-2,LXR ag,hcDAF12 conf,hgDAF12 ag,LXRb DAF12 ctr
Cc1csc(NC(=O)/C=C/c2ccco2)n1,0.1,-0.7,6.6*,13.9*,5.6,1.5,0.9,3.5,13.2*,0.5
OC1C2CCC(C2)C1CN1CCOCC1 (stereo not given),2.4,-1.0,0.9,-0.4,-1.9,-1.4,.,.,.,.
CCOc1ccc(N(CC(=O)NCCSCc2ccc(C)cc2)S(C)(=O)=O)cc1,-0.3,-1.2,-1.9,0.0,-0.2,-0.5,.,.,.,.
NNC(=O)c1cccc(COc2ccccc2Br)c1,-3.2,1.2*,7.2*,15.9*,2.0,3.5,1.1,6.5*,15.1*,0.8
Cn1/c(=N/N=C/c2ccccn2)sc2ccccc21,.,0.9,8.2*,22.7*,6.7,3.2,1.2,7.1*,18.4*,0.7
Cc1cc(=O)[nH]c(Sc2c(-c3ccccc3)c3ccccc3[nH]c2=O)n1,-0.1,-0.9,-0.3,-0.3,-1.4,-0.6,.,.,.,.
CCC(Oc1ccc2ccccc2c1)C(=O)O (stereo not given),-0.6,-1.2,1.1,0.5,0.8,-0.4,.,.,.,.
Clc1ccc(-c2nc3nc4ccccc4nc3n2Cc2ccco2)cc1,3.5,1.1*,8.4*,14.1*,3.0,3.1,0.6,5.8*,7.3,0.2
[O-][n+]1c(/C=C/c2ccccc2)ccc2ccccc21,7.2*,1.5*,12.6*,13.7*,5.1,2.4,1.2,8.6*,20.6*,0.9
COc1ccc(/C(N)=C/C(=O)C(C)(C)C)cc1,0.5,-0.8,1.0,4.3,2.5,0.1,.,.,.,.
Cc1ccc(C(=O)Nc2ccc3ccccc3n2)cc1,1.5,2.7*,8.2*,15.2*,0.9,2.9,1.8,8.4*,21.1*,1.0
COc1ccccc1NC(=O)c1cc2ccccc2o1,3.1,1.9*,16.5*,13.7*,7.7,1.7,1.4,15.4*,22.3*,0.7
COc1cc2oc(=O)cc(-c3cccc(-c4cccc(C)c4)c3)c2c(OC)c1OC,-0.5,-1.9,-2.2,-2.2,-4.2,-1.2,.,.,.,.
CCN(CC)c1ccc(C(=O)Nc2cccc(F)c2)cc1,1.5,0.2,7.2*,15.0*,4.7,1.8,1.5,4.1,19.1*,1.1
COC(=O)[C@@H](Cc1c[nH]c2ccccc12)NC(=O)c1ccc2c(c1)OCO2,3.6,3.2*,13.0*,15.8*,4.7,1.2,1.0,7.9*,17.9*,0.7
O=C(CCc1nnc(CCc2c[nH]c3ccccc23)o1)NC1CCC1,2.5,1.1*,7.6*,15.7*,2.5,1.5,0.5,6.2*,12.5*,0.3
Nc1cc(CN2C(=O)c3ccccc3C2=O)cc(Cl)c1O,-0.8,-0.9,-2.2,-4.6,-3.0,-0.6,.,.,.,.
Cc1ccc(-c2nc3nc4ccccc4nc3n2Cc2ccco2)cc1,1.5,1.4*,10.8*,16.2*,3.3,5.1*,1.3,8.8*,13.9*,0.9
CCOC(=O)c1c(C)nc2c3ccccc3ccn12,1.5,2.7*,9.7*,19.1*,7.5,3.7*,1.3,11.6*,17.1*,1.0
Clc1ccc2nc(-c3ccccc3)cn2c1,-1.5,1.9*,11.2*,17.8*,0.4,2.5,1.8,9.7*,18.1*,1.0
N#C/C(=C\c1ccc(N2CCOCC2)o1)C(=O)NC1CCCCC1,-2.6,-1.1,-2.3,-2.5,-0.2,0.4,.,.,.,.
O=C(Nc1ccc2c(c1)OCCO2)c1ccc(Cl)cc1Cl,-1.9,0.9,8.0*,13.5*,3.0,2.0,1.8,8.0*,18.7*,0.9
O=c1c2cc([N+](=O)[O-])ccc2nc(CN2CCN(c3ccccn3)CC2)n1-c1ccccc1F,-4.1,-0.9,-0.6,-2.5,7.5,-1.0,.,.,.,.
Cc1cc(C(=O)Nc2ccc3ccccc3c2)oc1C,2.0,0.9,7.3*,19.0*,4.0,2.8,1.4,6.9*,19.2*,1.0
COC(=O)/C(=C\c1c[nH]c2ccccc12)NC(C)=O,0.9,-0.4,3.4,-0.6,-2.6,-0.1,.,.,.,.
SMILES,DAX1 inh-1,ssDAF12 agonist,hcDAF12 agonist,hgDAF12 agonist,SMARCA2 act,DAX1 inh-2,LXR ag,hcDAF12 conf,hgDAF12 ag,LXRb DAF12 ctr
O=C(N1CCN(c2ccccc2F)CC1)C1(S(=O)(=O)c2ccc(Cl)cc2)CC1,-1.0,-1.6,0.5,-1.9,-2.8,0.3,.,.,.,.
Cc1cccn2cc(-c3ccc4c(c3)NC(=O)CO4)nc12,-1.6,-1.1,-0.5,1.7,-0.6,-0.6,.,.,.,.
CCN(c1ccccc1)S(=O)(=O)c1ccc(OCC(=O)Nc2cc(C)on2)cc1,-0.1,-1.3,-1.7,1.9,-3.0,-0.4,.,.,.,.
NS(=O)(=O)c1ccc(NC(=S)NC(=O)c2ccc3c(c2)OCO3)cc1,1.5,-1.4,-0.1,6.5,5.9,0.1,.,.,.,.
COc1ccc(S(=O)(=O)Nc2ccccc2OC)cc1NC(=O)c1cc2ccccc2oc1=O,2.5,0.9*,7.7*,14.3*,3.2,2.7,0.7,3.5,9.6,0.4
Cc1ccc(-c2c(C(=O)c3ccccc3)[nH]c(N)c2C(=O)NCCc2c[nH]c3ccccc23)cc1,.,0.5,1.9,5.9,-1.4,1.9,.,.,.,.
CC(C)CNS(=O)(=O)CC1NCc2ccccc21 (stereo not given),.,-0.7,2.8,5.6,-0.7,-0.7,.,.,.,.
CC(C)n1cnc2cc(NCc3nc4ccccc4n3C)ccc21,1.0,-0.6,6.7*,14.2*,3.0,2.4,1.2,6.1*,11.2*,0.7
Cc1cc(C)c2[nH]c(=O)c(C(c3nnnn3CC3CCCO3)N3CCCC(C)C3)cc2c1 (stereo not given),-0.8,-0.9,-0.5,5.3,0.0,0.2,.,.,.,.
O=C(NCC1CCCO1)c1cc(-c2ccc(Cl)cc2Cl)on1 (stereo not given),0.1,0.0,1.5,8.9,3.1,2.7,.,.,.,.
CCc1ccc(NC(=O)c2cc(C(C)C)on2)cc1,0.3,-0.2,7.1*,14.6*,1.7,2.8,1.5,6.0*,19.2*,1.0
Nc1nc(NCc2ccco2)nc(NCCO)c1[N+](=O)[O-],-3.0,-1.5,-0.3,-3.1,-2.0,0.0,.,.,.,.
Cc1ccc2nc(-c3cccc(N)c3)[nH]c2c1,-1.5,-0.3,4.8,9.7,0.6,3.6,.,.,.,.
COC(=O)C1=C(C)OC(N)=C(C#N)C1c1cc(C)sc1C (stereo not given),-0.4,-1.2,-0.4,0.0,-0.9,0.0,.,.,.,.
